{"source": "the supplement of paper PMC10338343", "key": {"[1]": {"system": "MILI (PIWIL2) piRISC loaded with L1MC piRNA (26 nt)", "assay": "pre-steady-state target cleavage rate (min^-1); guide: L1MC piRNA 5'p-UAACUAAAUACUAUGCAAGCUGUAGG; higher = faster piRNA-guided slicing of the target", "method_in_brief": "(§1)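 The method was Cleave-'n-Seq, in which uncleaved targets from a transcribed, DNA-blocked target RNA library were sequenced after exposure to active affinity-purified piRISC carrying one synthetic guide, with or without GTSF1 partner protein. Reactions contained 0.1 nM library, 1 nM piRISC and, where present, 500 nM GTSF1 in HEPES–potassium acetate buffer at 33 °C for 0–8 or 0–960 min. Reads were normalised to depth and to weakly complementary targets, three trials were pooled, and k3 was capped at 0.0001 min^-1. The pre-steady-state cleavage rate came from a burst-and-steady-state fit.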"}, "[2]": {"system": "EfPiwi piRISC loaded with L1MC piRNA (26 nt)", "assay": "pre-steady-state target cleavage rate (min^-1); auxiliary factor: 500 nM Ephydatia muelleri Gtsf1; guide: L1MC piRNA 5'p-UAACUAAAUACUAUGCAAGCUGUAGG; MIWI and MILI are mouse PIWI proteins and EfPiwi is from a freshwater sponge; tags in brackets are library labels; higher = faster piRNA-guided slicing of the target", "method_in_brief": "as §1"}, "[3]": {"conditions": "auxiliary factor: 500 nM mouse GTSF1"}, "[4]": {"conditions": "auxiliary factor: none (no GTSF1)"}}, "note": "± gives the standard deviation.", "data": [{"sequence": "UCCUGGAUCAGCUACCAUAGUAUUUAGUUA", "values": [{"measurement": "pre-steady-state target cleavage rate", "setting": "[1]; [3]", "result": "0.145 ± 0.014"}, {"measurement": "pre-steady-state target cleavage rate", "setting": "[1]; [4]", "result": "0.00343 ± 0.0016"}, {"measurement": "pre-steady-state target cleavage rate", "setting": "[2]", "result": "0.00516 ± 0.0032"}]}, {"sequence": "UCCUGGAUCAGCUUGCAUAGUAUAAAGUUA", "values": [{"measurement": "pre-steady-state target cleavage rate", "setting": "[1]; [3]", "result": "0.171 ± 0.018"}, {"measurement": "pre-steady-state target cleavage rate", "setting": "[1]; [4]", "result": "0.00561 ± 0.0029"}, {"measurement": "pre-steady-state target cleavage rate", "setting": "[2]", "result": "0.00752 ± 0.0027"}]}, {"sequence": "UCCUGGAUCAGCUUGCAUAGUAUUUAUGUUA", "values": [{"measurement": "pre-steady-state target cleavage rate", "setting": "[1]; [3]", "result": "0.133 ± 0.017"}, {"measurement": "pre-steady-state target cleavage rate", "setting": "[1]; [4]", "result": "0.00471 ± 0.0027"}, {"measurement": "pre-steady-state target cleavage rate", "setting": "[2]", "result": "0.0559 ± 0.02"}]}, {"sequence": "UCCUGGAACAGCUUGCAAAGUAAUUAGUUA", "values": [{"measurement": "pre-steady-state target cleavage rate", "setting": "[1]; [3]", "result": "0.131 ± 0.018"}, {"measurement": "pre-steady-state target cleavage rate", "setting": "[1]; [4]", "result": "0.00424 ± 0.0022"}, {"measurement": "pre-steady-state target cleavage rate", "setting": "[2]", "result": "0.00403 ± 0.002"}]}, {"sequence": "UCCUGGUACAGCUUGCCUAGUAUUUAGUUA", "values": [{"measurement": "pre-steady-state target cleavage rate", "setting": "[1]; [3]", "result": "0.213 ± 0.019"}, {"measurement": "pre-steady-state target cleavage rate", "setting": "[1]; [4]", "result": "0.00843 ± 0.0026"}, {"measurement": "pre-steady-state target cleavage rate", "setting": "[2]", "result": "0.00475 ± 0.0026"}]}, {"sequence": "UCCUGGAUGUCCUUGCAUAGUUUUUAGUUA", "values": [{"measurement": "pre-steady-state target cleavage rate", "setting": "[1]; [3]", "result": "0.0125 ± 0.0057"}, {"measurement": "pre-steady-state target cleavage rate", "setting": "[1]; [4]", "result": "0.00594 ± 0.0021"}, {"measurement": "pre-steady-state target cleavage rate", "setting": "[2]", "result": "0.00455 ± 0.003"}]}, {"sequence": "UCCUGGAUGUGGUUGCAUAGUAUAUAGUUA", "values": [{"measurement": "pre-steady-state target cleavage rate", "setting": "[1]; [3]", "result": "0.158 ± 0.023"}, {"measurement": "pre-steady-state target cleavage rate", "setting": "[1]; [4]", "result": "0.00921 ± 0.0037"}, {"measurement": "pre-steady-state target cleavage rate", "setting": "[2]", "result": "0.00747 ± 0.0056"}]}, {"sequence": "UCCUGGAACAGCUUAGCAUAGUAUUUAGUUA", "values": [{"measurement": "pre-steady-state target cleavage rate", "setting": "[1]; [3]", "result": "0.27 ± 0.019"}, {"measurement": "pre-steady-state target cleavage rate", "setting": "[1]; [4]", "result": "0.00815 ± 0.0027"}, {"measurement": "pre-steady-state target cleavage rate", "setting": "[2]", "result": "0.0218 ± 0.0061"}]}, {"sequence": "UCCUGCUACAGCUUGCAUAGUAUUUACGUUA", "values": [{"measurement": "pre-steady-state target cleavage rate", "setting": "[1]; [3]", "result": "0.21 ± 0.023"}, {"measurement": "pre-steady-state target cleavage rate", "setting": "[1]; [4]", "result": "0.00615 ± 0.0025"}, {"measurement": "pre-steady-state target cleavage rate", "setting": "[2]", "result": "0.00429 ± 0.002"}]}, {"sequence": "UCCUGGAUGAGCUUGCACAGUAUUUAGUUA", "values": [{"measurement": "pre-steady-state target cleavage rate", "setting": "[1]; [3]", "result": "0.172 ± 0.014"}, {"measurement": "pre-steady-state target cleavage rate", "setting": "[1]; [4]", "result": "0.00869 ± 0.0031"}, {"measurement": "pre-steady-state target cleavage rate", "setting": "[2]", "result": "0.0152 ± 0.0046"}]}, {"sequence": "UCCUCCUACAGCCUGCAUAGUAUUUAGUUA", "values": [{"measurement": "pre-steady-state target cleavage rate", "setting": "[1]; [3]", "result": "0.287 ± 0.018"}, {"measurement": "pre-steady-state target cleavage rate", "setting": "[1]; [4]", "result": "0.0111 ± 0.0024"}, {"measurement": "pre-steady-state target cleavage rate", "setting": "[2]", "result": "0.0698 ± 0.018"}]}, {"sequence": "UCCUGGAUGAGCUUGCAUAGUAUUUUAGUUA", "values": [{"measurement": "pre-steady-state target cleavage rate", "setting": "[1]; [3]", "result": "0.163 ± 0.019"}, {"measurement": "pre-steady-state target cleavage rate", "setting": "[1]; [4]", "result": "0.00807 ± 0.0028"}, {"measurement": "pre-steady-state target cleavage rate", "setting": "[2]", "result": "0.00631 ± 0.0035"}]}, {"sequence": "UCCUGGUGACAGCUUGCAUAGUAUUUAGUUA", "values": [{"measurement": "pre-steady-state target cleavage rate", "setting": "[1]; [3]", "result": "0.507 ± 0.044"}, {"measurement": "pre-steady-state target cleavage rate", "setting": "[1]; [4]", "result": "0.0285 ± 0.0085"}, {"measurement": "pre-steady-state target cleavage rate", "setting": "[2]", "result": "0.0328 ± 0.01"}]}, {"sequence": "UCCUGGAACAGCUUGCAUAGUAUUGUAGUUA", "values": [{"measurement": "pre-steady-state target cleavage rate", "setting": "[1]; [3]", "result": "0.151 ± 0.02"}, {"measurement": "pre-steady-state target cleavage rate", "setting": "[1]; [4]", "result": "0.00351 ± 0.0026"}, {"measurement": "pre-steady-state target cleavage rate", "setting": "[2]", "result": "0.00741 ± 0.0027"}]}, {"sequence": "UCCUGGAUCAGCAUGCAUAGUAUUUAGUAA", "values": [{"measurement": "pre-steady-state target cleavage rate", "setting": "[1]; [3]", "result": "0.246 ± 0.012"}, {"measurement": "pre-steady-state target cleavage rate", "setting": "[1]; [4]", "result": "0.00355 ± 0.0026"}, {"measurement": "pre-steady-state target cleavage rate", "setting": "[2]", "result": "0.00497 ± 0.0029"}]}, {"sequence": "UCCUCCUAUCAGCUUGCAUAGUAUUUAGUUA", "values": [{"measurement": "pre-steady-state target cleavage rate", "setting": "[1]; [3]", "result": "0.322 ± 0.015"}, {"measurement": "pre-steady-state target cleavage rate", "setting": "[1]; [4]", "result": "0.00786 ± 0.0023"}, {"measurement": "pre-steady-state target cleavage rate", "setting": "[2]", "result": "0.0677 ± 0.018"}]}, {"sequence": "UCCUCCUAGACCUUGCAUAGUAUUUAGUUA", "values": [{"measurement": "pre-steady-state target cleavage rate", "setting": "[1]; [3]", "result": "0.237 ± 0.024"}, {"measurement": "pre-steady-state target cleavage rate", "setting": "[1]; [4]", "result": "0.00751 ± 0.0025"}, {"measurement": "pre-steady-state target cleavage rate", "setting": "[2]", "result": "0.141 ± 0.041"}]}]}
